We go through 22 compounds from PubChem BioAssay (NCATS).

Records with an inconclusive call do not appear. The source made the active and inactive calls. The call rests on the fitted dose curve; in most records, active means well fitted inhibition curve with a large enough effect; inconclusive means small, poorly fitted or top-dose-only effect; inactive means no such curve, though single readings can be large or run the other way.
On the % scale 0 is the no-effect control and ±100 the full control effect; potency means the concentration at half of the fitted maximal effect.

The assay can be described thus: Tertiary RLuc qRT-PCR qHTS assay for Zika virus inhibitors (AID 1347169). Further: nearly all actives have a fitted effect of over 55% in size. On activity change, negative = inhibition: top concentration of the series differs between compounds. Particulars: infected Vero cells, reporter luminescence, 48-72 h; series mostly up to 45.9 µM; activity change, negative = inhibition: at the top concentration. An excerpt:
Avindra Nath, Ph.D., National Institute of Neurological Disorders and Stroke (NINDS), Bethesda, MD
Radhakrishnan Padmanabhan, Ph.D., Georgetown University (GU), Washington D.C.
Zika Virus causes congenital defects, including microcephaly and is associated with Guillain-Barre syndrome, eningoencephalitis and myelitis in infected adult. […] Using a target-based approach, we hope to establish a screening paradigm to uncover novel, cell-active NS2B-NS3 protease (Zika Virus) specific inhibitors from NCATS' collection of small molecules using qHTS.
Four assay panel was created to identify potential Zika Virus inhibitors. Namely, (1) GU unlinked NS2B-NS3 AMC tagged protease qHTS, (2) GU unlinked NS2B-NS3 Rhodamine tagged protease qHTS, (3) NINDS linked NS2B-NS3 AMC tagged protease qHTS, (4) NINDS linked NS2B-NS3 Rhodamine tagged protease qHTS. Identified inhibitors were re-acquired and tested against secondary confirmatory, orthogonal, and counterscreens to exclude nonspecific inhibition.
Early Translation Branch (ETB)
National Center for Advancing Translational Sciences (NCATS), Rockville, MD
National Institute of Health (NIH), Bethesda, Maryland
1536-well recombinant virus ZIKV-RLuc (Cambodian) Assay:
For a follow-up assay, we adapted a high throughput orthogonal assay in 1536-well plate format to use the recombinant virus ZIKV-RLuc, in Vero cells. Briefly, three microL of Vero cells derived from a green monkey cell line, were dispensed Multidrop Dispenser into a solid bottom white 1,536-well plate at a concentration of 1,000 cells per well. The plate was incubated overnight in a CO2 incubator at 37 degrees C. Compounds were delivered as a 23 nL DMSO solution by Kalypsys pintool transfer. Following compound transfer, 2 microL of ZIKV-RLuc was added at an MOI of 1-2 and incubated in a CO2 incubator for 48-72 hrs at 37 degrees C. After sufficient incubation of infected cells in test plates, live cell Renilla luciferase substrate (Promega) was added. The luminescence signal was measured after 1-1.5 hrs exposure to substrate in ViewLux reader.
Consider `N#Cc1ccc(N2N=C3c4ccc(C(=O)O)cc4CC[C@@H]3[C@@H]2C2CCCC2)cc1Cl`, for which the Potency is 14.7 µM (active). Regarding `O=C(Nc1ccc(-c2ccc(Cl)c(Cl)c2)cc1)C1=C(O)c2ccccc2S(=O)(=O)N1`, the Potency is 26.2 µM (active). On the same count and under the same terms, as for `O=S(=O)(Nc1cc(Cl)c(Oc2cnc3ccccc3c2)c(Cl)c1)c1ccc(Cl)cc1Cl`, the figure is 9.3 µM (active); as for `Cc1noc(-c2ccc(-c3ccc(CC(=O)O)cc3)cc2)c1NC(=O)O[C@H](C)c1ccccc1Cl`, 14.7 µM (active). As to `CCC(CC)(NC(=O)C(C)C)C(=O)N[C@@H](CCCN=C(N)N)C(=O)NC1(C(=O)NC(c2ccc(F)cc2)c2ccc(F)cc2)CCCC1`, the “activity change, negative = inhibition” value is -11.7% (inactive). `COc1ccc2nccc(C(=O)CC[C@@H]3CCN(CC#Cc4cc(F)cc(F)c4F)C[C@@H]3C(=O)O)c2c1`: the “activity change, negative = inhibition” value was -69.2% (inactive). `COc1ccc2cc(-c3cc(-c4cc(Cl)cc(Cl)c4)nn3C(C)c3ccc(C(=O)NCCC(=O)O)cc3)ccc2c1` (configuration not stated): the “activity change, negative = inhibition” value is -91.5% (inactive). Regarding `CC(O)(C(=O)O)C1CCC2(C)C1CCC1(C)C2CCC2C3(C)CCC(O)C(C)(COC4OC(CO)C(O)C(O)C4O)C3CCC21C` (configuration not stated), the “activity change, negative = inhibition” value was 31.1% [at 14.8 µM] (inactive). In the case of `CC1=C(C(=O)OC2CCCCC2)C(c2ccc([N+](=O)[O-])cc2)C2=C(CC(C)(C)CC2=O)N1` (configuration not stated), the “activity change, negative = inhibition” value is -24.2% (inactive). Turning to `O=C(Nc1ccc(/C=C/c2ccc(NC(=O)c3cc(S(=O)(=O)O)c4cccnc4c3O)cc2S(=O)(=O)O)c(S(=O)(=O)O)c1)c1cc(S(=O)(=O)O)c2cccnc2c1O`, the activity change, negative = inhibition is 59.5% [at 5.25 µM] (inactive).

Regarding `CCCCCCCOc1cc2c(cc1/C(C)=C/c1ccc(C(=O)O)cc1)C(C)(C)CCS2(=O)=O`, the Potency was 2.94 µM (active).

For the compound `COc1cc(C(=O)O)ccc1NC(=O)C1NC(CC(C)(C)C)C(C#N)(c2ccc(Cl)cc2F)C1c1cccc(Cl)c1F` (configuration not stated), the Potency was 9.3 µM (active). Regarding `CC(C)C[C@H](C(=O)O)c1cc(-c2ccc(C(F)(F)F)cc2)cc(-c2ccc(C(F)(F)F)cc2)c1`, the Potency was 9.3 µM (active). Turning to `C=C1/C(=C/C=C2\CCC[C@]3(C)[C@@H]([C@H](C)/C=C/[C@@H](C)C(C)C)CC[C@@H]23)C[C@@H](O)C[C@@H]1O`, the Potency was 3.3 µM (active). Turning to `Cc1cc(C)c2c(c1)C(N(Cc1cc(C(F)(F)F)cc(C(F)(F)F)c1)c1nnn(C)n1)CCCN2CC1CCC(C(=O)O)CC1` (configuration not stated), the Potency is 16.5 µM (active). As for `COc1ccc(CCO[C@@H]2O[C@H](CO[C@H]3OC[C@](O)(CO)[C@H]3O)[C@@H](OC(=O)/C=C/c3ccc(O)c(O)c3)[C@H](O[C@@H]3O[C@@H](C)[C@H](O)[C@@H](O)[C@H]3O)[C@H]2O)cc1OC`, the “activity change, negative = inhibition” value is -9.74% [at 14.8 µM] (inactive). With `C[C@H]1CO[C@@H]2Cn3cc(C(=O)NCc4ccc(F)cc4F)c(=O)c(O)c3C(=O)N12`, the “activity change, negative = inhibition” value was -62% (inactive). For the compound `O=C(O)c1ccc(S(=O)(=O)N(Cc2ccc(OC(F)(F)F)cc2)c2ncc(C(F)(F)F)cc2Cl)cc1`, the Potency was 18.6 µM (active). With `O=C(O)c1cccc(-c2ccc(-c3cn(C(=O)N4CCCCC4Cc4ccccc4)nn3)cc2)c1` (configuration not stated), the Potency was 2.62 µM (active). For `CCC(C)/C=C(C)/C=C/C1=CC2=CC(=O)C3(C)OC(C)(O)C(C(=O)OC)C3C2=CO1` (configuration not stated), the “activity change, negative = inhibition” value is 11% [at 26.6 µM] (inactive). With `CC(C)(C)Sc1c(CC(C)(C)C(=O)O)n(Cc2ccc(Cl)cc2)c2ccc(OCc3ccc4ccccc4n3)cc12`, the Potency was 11.7 µM (active). For `C=C1C(=O)O[C@H]2CC(=C)[C@H]3CC[C@@](C)(O)[C@@H]3CC12` (some centres not stated), the “activity change, negative = inhibition” value is 2.25% (inactive).
